Measured values published in PubChem BioAssay (NCATS).
Values joined by “and” are separate entries in the source; they are usually repeats but may differ in a detail not shown here. Equal values may be shown once. Records with an inconclusive call do not appear. Active and inactive are the calls of the source. Unless noted, the call rests on the fitted dose curve; in most records, active means well fitted curve in the direction sought with a large enough effect; inconclusive means small, poorly fitted or top-dose-only effect, or another doubt; inactive means no such curve, though single readings can be large; an effect the other way counts as inactive or inconclusive.

Columns and labels:
[1] = AP1 Signaling Pathway (AID 357; active means well fitted curve in either direction with a large enough effect, not every such curve was filed as active;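 further: ME-180 reporter cells stimulated with EGF at its EC50 level; on the % scale 0 is the no-effect control and ±100 the full control effect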)
Method in brief: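 First, ME-180 AP-1-bla cells were cultured overnight at 37 °C in low-serum Opti-MEM. Next, titrated compounds with EC50 EGF were incubated 5 hours. Finally, CCF4 was added for 2.5 hours and the 460/530 nm ratio recorded.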

[2] = target: Cytochrome P450 1A2 (Homo sapiens) (UniProt P05177); experiment: p450-cyp1a2 (AID 410; calls by dose curve;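 further: -100% = full effect of reference inhibitor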)
Method in brief: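 Luminescent readout of luciferin formed from Luciferin-ME by human CYP1A2; data normalized against complete inhibition by 57 uM furafylline. Enzyme 20nM, substrate 100uM at Km, 100mM KPO4 buffer, 60 min reaction at room temperature.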

[3] = NFAT Signaling Pathway (AID 444; active means well fitted curve in either direction with a large enough effect, not every such curve was filed as active;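 further: carbachol stimulus at about its EC50 of 1 µM final; on the % scale 0 is the no-effect control and ±100 the full control effect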); conditions: Jurkat NFAT-bla M1, carbachol, beta-lactamase ratio, 5 h
Method in brief: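 Jurkat cells carrying an NFAT-driven β-lactamase reporter and co-transfected muscarinic M1 receptor were treated with compound plus carbachol (1 uM final, an EC50 level) for 5 h at 37 °C. CCF4 loading followed for 1 h at RT; 460/530 nm ratio gave %activity.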

[4] = Stat Signaling Pathway (AID 446; active means well fitted curve in either direction with a large enough effect, not every such curve was filed as active;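 further: ME-180 cervical cancer cells given 40 pM IL-6 alongside compound; SIE-controlled beta-lactamase reporter measured as 460/530 nm FRET emission ratio; on the % scale 0 is the no-effect control and ±100 the full control effect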)
Method in brief: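 Screening format detects activators and inhibitors alike: ME-180 SIE-bla cells stimulated at 40 pM IL-6 for 5 hrs with compound, then dual-emission beta-lactamase read at 405 nm excitation.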

[5] = target: Glucocorticoid receptor (Homo sapiens) (UniProt P04150); experiment: GR-GFP Redistribution (AID 450;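 active means compounds whose dose series gives a full or clear partial fitted curve of increased nuclear translocation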; further: potency means the concentration at half of the fitted maximal effect); conditions: U2OS GR-GFP nuclear translocation, laser cytometry, 2 h
[6] = target: Glucocorticoid receptor (Homo sapiens) (UniProt P04150); experiment: GR-EFC Redistribution (AID 451; calls by dose curve; further: potency means the concentration at half of the fitted maximal effect); conditions: CHO-K1 GR-EFC translocation, beta-gal luminescence, 2 h
Method in brief: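 CHO-K1 cells stably expressing nuclear-localized β-gal enzyme acceptor and GR fused C-terminally to the enzyme donor fragment; ligand-driven nuclear translocation restores β-gal by complementation. Compounds titrated up to 46 uM final, 2 h at 37 °C; luminescence read.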

[7] = target: Mitogen-activated protein kinase 10 (Mus musculus) (UniProt Q61831); experiment: JNK3 AlphaScreen Assay (AID 530; active means well fitted curve in either direction with a large enough effect, not every such curve was filed as active;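 further: kinase came from lysate of stimulated human HepG2 cells; signal reports phosphorylation of biotinylated GST-cJun 1-79 at Ser73 with 10 µM ATP; on the % scale 0 is the no-effect control and ±100 the full control effect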)
Method in brief: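 Inhibitors reduce antibody binding to phosphorylated biotin-cJun, lowering AlphaScreen luminescence. Lysates from HepG2 cells pre-activated by IL-1beta plus TNF-alpha supplied JNK3; compounds were titrated.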

[8] = target: 3',5'-cyclic-AMP phosphodiesterase 4B (Homo sapiens) (UniProt Q07343); experiment: qHTS Assay for Inhibitors of PDE-IV (AID 607; active means well fitted activation curve with a large enough effect in the main read-out, with a control signal flat, not every such curve was filed as active; further: % of control where 0% means no effect)
Method in brief: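 The readout is membrane depolarisation from a cAMP-sensing CNG channel, detected with a potential dye at ex 535/em 590. Cells were HEK293-derived (endogenous PDE-IV) at 1000 cells/well, titrated up to 22.9 uM final.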

[9] = Cell Viability - BJ (AID 421; calls by dose curve;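 further: potency means the concentration at half of the fitted maximal effect; cells exposed to compound for 40 hours at 37 °C before readout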); conditions: BJ fibroblast viability, qHTS
Method in brief: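 Cytotoxicity in human BJ foreskin fibroblasts is scored as loss of cellular ATP after a 40-hour exposure, measured by luciferase luminescence. Controls are DMSO and 100 uM tamoxifen.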

[10] = Cell Viability - Jurkat (AID 426;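 active means dose-dependent loss of cell ATP signal giving a full or clear fitted curve, ranked by lower potency value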; further: potency means the concentration at half of the fitted maximal effect); conditions: qHTS
Method in brief: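 qHTS, 1536-well; Jurkat E6-1, 5000 cells/well, complete medium; cpd 40 hr, 37 °C; CellTiter-Glo 20 min RT; luminescence. AC50 by Hill fit.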

[11] = Cell Viability - Hek293 (AID 427;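 active means compounds whose dose-response curve shows a full or clear partial loss of cell viability, called from curve shape rather than a numeric limit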;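 further: potency means the concentration at half of the fitted maximal effect; cells exposed to compound for 40 hours at 37 °C before reading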); conditions: qHTS
Method in brief: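 qHTS, human embryonic kidney (adenovirus-transformed) cells; 40 hr cpd, 37 °C; CellTiter-Glo ATP luminescence. Norm: DMSO = 0, 100 uM tamoxifen = 100% inhibition. Hill-fit AC50.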

[12] = Cell Viability - SK-N-SH (AID 435; calls by dose curve;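 further: potency means the concentration at half of the fitted maximal effect; compound exposure lasted 40 h at 37 °C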); conditions: SK-N-SH neuroblastoma cell viability qHTS
Method in brief: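 SK-N-SH neuroblastoma cells (1500/well) treated 40 h at 37 °C in complete medium; viability read as cellular ATP by CellTiter-Glo luminescence. Normalized to DMSO and 100 uM tamoxifen; AC50 from Hill fits of qHTS concentration-response.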

[13] = Cell Viability - N2a (AID 540); conditions: N2a mouse neuroblastoma cell viability; at 92.2 µM (top of the series);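 further: plate controls were DMSO alone for no effect and tamoxifen control for full effect; nearly all actives have a fitted effect of over 45% in size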
Method in brief: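 Luminescent ATP signal (CellTiter-Glo, 20 min at room temperature) served as the viability read-out after N2a cells were treated with compounds for 40 hours at 37 °C. Concentration-response data were fitted to the Hill equation for AC50.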

[14] = Cell Viability - NIH 3T3 (AID 541);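 further: plate controls were DMSO alone for no effect and tamoxifen positive control for full effect; nearly all actives have a fitted effect of over 25% in size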
Method in brief: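 Luminescent ATP signal (CellTiter-Glo) served as the viability read-out after NIH 3T3 cells were exposed to compounds over a concentration range for 40 hr at 37 °C. Hill-equation modelling of concentration-response data gave AC50.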

[15] = Cell Viability - HUV-EC-C (AID 542); further: nearly all actives have a fitted effect of over 35% in size; further: potency means the concentration at half of the fitted maximal effect
Method in brief: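 qHTS cytotoxicity: HUV-EC-C, 1000 cells/well, 5 hr settle, compound 40 hr 37 °C, CellTiter-Glo, luminescence. AC50 via Hill equation.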

[16] = Cell Viability - H-4-II-E (AID 543); further: nearly all actives have a fitted effect of over 35% in size; further: potency means the concentration at half of the fitted maximal effect
Method in brief: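 Luminescent ATP signal (CellTiter-Glo) served as the viability read-out, with cytotoxicity seen as a concentration-dependent ATP drop. Cells were treated for 40 hours in complete medium. AC50 values derive from Hill-equation modelling.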

[17] = Cell Viability - SH-SY5Y (AID 544); conditions: SH-SY5Y neuroblastoma cell viability; at 92.2 µM (top of the series);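 further: 0% = DMSO alone and -100% = 100 µM tamoxifen; nearly all actives have a fitted effect of over 55% in size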
Method in brief: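 Luminescent ATP read-out (CellTiter-Glo) measures loss of viable SH-SY5Y neuroblastoma cells after 40 hr compound exposure at 37 °C. AC50 values derive from standard Hill modelling of qHTS concentration-response data.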

[18] = Cell Viability - Renal Proximal Tubule (AID 545);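 further: 0% = DMSO only and -100% = 100 µM tamoxifen; nearly all actives have a fitted effect of over 40% in size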
Method in brief: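 Rat renal proximal tubule primary cells, 1000/well, exposed to compounds for 40 hr at 37 °C in complete medium; cellular ATP read by CellTiter-Glo luminescence. AC50 from concentration-response fitted with standard Hill equation.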

[19] = Cell Viability - Mesenchymal (AID 546); conditions: mesenchymal cells viability, qHTS; at 91.7 µM (top of the series);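 further: cells exposed to compound for 40 hours before reading; 0% = DMSO only and -100% = 100 µM tamoxifen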
Method in brief: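 Normal human renal glomerulus-derived kidney mesenchymal cells, 1000 per well in complete medium, were treated with compounds for 40 hr at 37 °C. Viability was read as intracellular ATP by CellTiter-Glo luminescence; AC50 values came from Hill-equation fits of qHTS concentration-response data.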

Glucocorticoid receptor (Homo sapiens), sequence (P04150 whole entry, looked up, the tested form may be a part): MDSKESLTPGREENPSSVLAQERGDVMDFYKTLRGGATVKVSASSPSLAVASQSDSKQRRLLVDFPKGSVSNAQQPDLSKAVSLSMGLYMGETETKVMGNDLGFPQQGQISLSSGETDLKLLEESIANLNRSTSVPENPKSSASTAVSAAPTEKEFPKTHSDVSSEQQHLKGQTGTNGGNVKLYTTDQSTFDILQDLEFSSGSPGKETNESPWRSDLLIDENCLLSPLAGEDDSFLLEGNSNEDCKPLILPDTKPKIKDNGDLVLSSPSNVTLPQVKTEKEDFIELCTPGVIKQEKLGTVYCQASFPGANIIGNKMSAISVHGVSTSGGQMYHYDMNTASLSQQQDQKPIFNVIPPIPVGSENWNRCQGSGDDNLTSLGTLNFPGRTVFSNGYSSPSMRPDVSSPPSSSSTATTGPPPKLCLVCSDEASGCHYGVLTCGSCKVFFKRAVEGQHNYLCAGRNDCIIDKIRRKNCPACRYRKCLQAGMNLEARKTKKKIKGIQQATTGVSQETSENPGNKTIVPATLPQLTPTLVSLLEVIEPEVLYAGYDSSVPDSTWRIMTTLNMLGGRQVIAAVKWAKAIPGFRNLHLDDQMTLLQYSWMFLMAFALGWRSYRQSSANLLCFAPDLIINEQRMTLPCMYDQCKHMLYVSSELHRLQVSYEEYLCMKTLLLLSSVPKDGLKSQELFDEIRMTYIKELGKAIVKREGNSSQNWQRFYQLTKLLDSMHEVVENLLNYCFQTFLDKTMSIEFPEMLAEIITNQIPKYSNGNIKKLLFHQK
3',5'-cyclic-AMP phosphodiesterase 4B (Homo sapiens), sequence (Q07343 whole entry, looked up): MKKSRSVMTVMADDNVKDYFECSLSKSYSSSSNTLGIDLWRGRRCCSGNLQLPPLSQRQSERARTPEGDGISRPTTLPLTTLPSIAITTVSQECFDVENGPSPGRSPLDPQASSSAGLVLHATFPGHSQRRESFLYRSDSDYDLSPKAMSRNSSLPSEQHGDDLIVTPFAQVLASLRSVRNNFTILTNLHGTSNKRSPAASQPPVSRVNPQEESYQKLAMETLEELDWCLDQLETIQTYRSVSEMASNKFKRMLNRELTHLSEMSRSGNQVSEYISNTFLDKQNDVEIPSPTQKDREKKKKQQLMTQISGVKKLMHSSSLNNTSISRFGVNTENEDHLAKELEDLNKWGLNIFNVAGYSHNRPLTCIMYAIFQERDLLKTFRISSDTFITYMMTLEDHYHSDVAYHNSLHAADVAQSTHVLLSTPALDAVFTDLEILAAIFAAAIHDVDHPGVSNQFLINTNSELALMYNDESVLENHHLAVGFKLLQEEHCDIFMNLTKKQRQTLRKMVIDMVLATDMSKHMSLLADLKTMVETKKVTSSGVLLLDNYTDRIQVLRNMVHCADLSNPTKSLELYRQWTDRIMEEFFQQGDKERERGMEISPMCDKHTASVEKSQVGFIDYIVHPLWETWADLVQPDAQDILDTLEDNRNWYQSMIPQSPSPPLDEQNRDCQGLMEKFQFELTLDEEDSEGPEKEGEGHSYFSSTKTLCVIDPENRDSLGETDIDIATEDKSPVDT
Cytochrome P450 1A2 (Homo sapiens), sequence (P05177 whole entry, looked up): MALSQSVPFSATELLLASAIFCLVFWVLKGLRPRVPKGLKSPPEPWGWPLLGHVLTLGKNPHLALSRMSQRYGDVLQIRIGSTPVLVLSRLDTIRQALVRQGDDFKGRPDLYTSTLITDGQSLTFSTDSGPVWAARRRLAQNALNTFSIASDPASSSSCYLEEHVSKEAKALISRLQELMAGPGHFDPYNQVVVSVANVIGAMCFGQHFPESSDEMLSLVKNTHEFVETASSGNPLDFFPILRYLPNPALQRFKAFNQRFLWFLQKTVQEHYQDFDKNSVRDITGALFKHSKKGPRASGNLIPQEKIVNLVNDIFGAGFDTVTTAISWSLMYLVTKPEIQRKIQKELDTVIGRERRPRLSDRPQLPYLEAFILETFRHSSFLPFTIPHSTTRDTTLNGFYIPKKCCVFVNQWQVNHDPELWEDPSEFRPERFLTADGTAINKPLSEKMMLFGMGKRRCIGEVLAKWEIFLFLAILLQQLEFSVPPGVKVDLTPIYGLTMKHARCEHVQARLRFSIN

COc1ccc(CCNC[C@H](O)c2ccc(O)cc2)cc1OC
inactive: outcome [1] | Potency [2] | activity change, negative = inhibition ([3]; at 38 µM (top of the series)) -28.1% | outcome [4] | Potency [5] > 46 µM | Potency [6] > 46 µM | outcome [7] | outcome [8]

CC1(C)S[C@@H]2[C@H](NC(=O)Cc3ccccc3)C(=O)N2[C@H]1C(=O)O
inactive: outcome [1] | activity change, negative = inhibition ([3]; at 17.2 µM (top of the series)) -9.19% and 5.43% | outcome [4] | Potency [5] > 20.6 µM | Potency [6] > 20.6 µM | outcome [7] | outcome [8]

Cc1ccccc1
inactive: Potency [9] > 92 µM | Potency [10] > 92 µM | Potency [11] > 92 µM | Potency [12] > 92 µM | outcome [7] | activity change, negative = cytotoxicity [13] 5.04% and 4.17% | outcome [14] | Potency [15] | Potency [16] | viability change, negative = cytotoxic [17] -8.19% and -6.58% | outcome [18] | activity change, negative = cytotoxicity [19] 6.68% and 3.68%

CC1=C2[C@@H]([C@H](C)CC[C@H]2/C=C(\C)C(=O)O)[C@H](O)C1
inactive: Potency [9] > 92 µM | Potency [10] > 92 µM | Potency [11] > 92 µM | Potency [12] > 92 µM | outcome [7] | activity change, negative = cytotoxicity [13] 6.2% | outcome [14] | Potency [15] | Potency [16] | viability change, negative = cytotoxic [17] -4.63% | outcome [18] | activity change, negative = cytotoxicity [19] 8.87%

O=C(O)CC/C=C\CC[C@H]1[C@@H](N2CCCCC2)[C@@H](O)C[C@@H]1OCc1ccc(-c2ccccc2)cc1
inactive: Potency [2] | Potency [5] > 46 µM | Potency [6] > 46 µM | outcome [7] | outcome [8]

CC(C)(C)NC(=O)[C@@H]1C[C@@H]2CCCC[C@@H]2CN1C[C@@H](O)[C@H](Cc1ccccc1)NC(=O)[C@H](CC(N)=O)NC(=O)c1ccc2ccccc2n1
inactive: outcome [7] | outcome [14]
active: Potency [10] 46.4 µM | Potency [15] 50.1 µM | Potency [16] 50.1 µM | viability change, negative = cytotoxic [17] -93.9% | activity change, negative = cytotoxicity [19] -97.1%

CCCCCCCC/C=C\CCCCCCCC(=O)O
inactive: Potency [9] > 92 µM | Potency [10] > 92 µM | Potency [11] > 92 µM | Potency [12] > 92 µM | outcome [7] | activity change, negative = cytotoxicity [13] -2.98% | outcome [14] | Potency [15] | Potency [16] | viability change, negative = cytotoxic [17] 3.98% | outcome [18] | activity change, negative = cytotoxicity [19] 16.2%

CCOC(C)=O
inactive: Potency [9] > 92 µM | Potency [10] > 92 µM | Potency [11] > 92 µM | Potency [12] > 92 µM | outcome [7] | activity change, negative = cytotoxicity [13] 9.44% | outcome [14] | Potency [15] | Potency [16] | viability change, negative = cytotoxic [17] -3.69% | outcome [18] | activity change, negative = cytotoxicity [19] 10.1%

CC(Cc1ccc(O)c(O)c1)C(C)Cc1ccc(O)c(O)c1 (configuration not stated)
inactive: outcome [4] | Potency [5] > 20.6 µM

CC(C)=O
inactive: Potency [9] > 92 µM | Potency [10] > 92 µM | Potency [11] > 92 µM | Potency [12] > 92 µM | outcome [7] | activity change, negative = cytotoxicity [13] -2.26% | outcome [14] | Potency [15] | Potency [16] | viability change, negative = cytotoxic [17] -5.22% | outcome [18] | activity change, negative = cytotoxicity [19] -1.45%

CCCCCCCC(=O)O
inactive: Potency [9] > 92 µM | Potency [10] > 92 µM | Potency [11] > 92 µM | Potency [12] > 92 µM | outcome [7] | activity change, negative = cytotoxicity [13] -0.485% and -3.97% | outcome [14] | Potency [15] | Potency [16] | viability change, negative = cytotoxic [17] 0.495% and -6.94% | outcome [18] | activity change, negative = cytotoxicity [19] 4.9% and 1.62%

CC(O)CO (configuration not stated)
inactive: Potency [9] > 92 µM | Potency [10] > 92 µM | Potency [11] > 92 µM | Potency [12] > 92 µM | outcome [7] | activity change, negative = cytotoxicity [13] -4.29% and -9.5% | outcome [14] | Potency [15] | Potency [16] | viability change, negative = cytotoxic [17] -13.2% and -4.54% | outcome [18] | activity change, negative = cytotoxicity [19] 1.55% and 7.01%

CN1Cc2c(N)cccc2C(c2ccccc2)C1 (configuration not stated)
inactive: outcome [1] | Potency [5] > 20.6 µM

Nc1ccn([C@H]2CS[C@@H](CO)O2)c(=O)n1
inactive: Potency [9] > 92 µM | Potency [10] > 92 µM | Potency [11] > 92 µM | Potency [12] > 92 µM | outcome [7] | activity change, negative = cytotoxicity [13] -5.31% | outcome [14] | Potency [15] | Potency [16] | viability change, negative = cytotoxic [17] 1.14% | outcome [18] | activity change, negative = cytotoxicity [19] 7.61%
